# Laboratory results taken from PubChem BioAssay AID1573 (National Center for Advancing Translational Sciences (NCATS), 2009).
# Results filed as inconclusive are left out. Calls of active or inactive are those of the source. Calls follow the shape of the dose curve; as a rule, active = well fitted inhibition curve with a large enough effect; inconclusive = small, poorly fitted or top-dose-only effect; inactive = no such curve, though single readings can be large or run the other way.
# Biological target: Thyroid hormone receptor beta (Homo sapiens) (UniProt P10828)
# Sequence (P10828 whole entry, looked up): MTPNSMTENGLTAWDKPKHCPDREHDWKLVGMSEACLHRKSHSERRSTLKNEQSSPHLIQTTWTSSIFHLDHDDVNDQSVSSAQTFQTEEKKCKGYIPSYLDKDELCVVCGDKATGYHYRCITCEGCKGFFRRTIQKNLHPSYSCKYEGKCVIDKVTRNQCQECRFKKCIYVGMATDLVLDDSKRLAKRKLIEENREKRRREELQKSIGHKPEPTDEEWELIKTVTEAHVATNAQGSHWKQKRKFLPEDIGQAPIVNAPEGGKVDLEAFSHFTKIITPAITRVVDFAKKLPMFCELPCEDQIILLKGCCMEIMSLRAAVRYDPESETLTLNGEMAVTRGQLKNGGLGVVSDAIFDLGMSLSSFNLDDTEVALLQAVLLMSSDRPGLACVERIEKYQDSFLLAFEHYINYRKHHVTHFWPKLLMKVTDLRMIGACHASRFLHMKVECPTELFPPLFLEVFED
# Assay: Concentration Response Confirmation Assay for Inhibitors of the Interaction of Thyroid Hormone Receptor and Steroid Receptor Coregulator 2
# Details: TRb LBD + Texas Red SRC2 peptide, fluorescence polarization, 5 h; series mostly up to 92.2 µM; activity, negative = inhibition: at the top concentration
# Excerpt: NIH Molecular Libraries Probe Production Network [MLPCN] NIH Chemical Genomics Center [NCGC] MLPCN Grant: DK058080 Assay Provider: R. Kip Guy, St. Jude Children's Research Hospital NCGC Assay Overview: Thyroid receptor (TR) regulates many homeostatic processes including basal metabolism, cardiovascular function, body weight, and lipid trafficking. TR modulators are potential therapeutics for obesity and hyperlipidemias but current thyroid analogs have undesirable side effects, particularly cardiac stimulation. To identify inhibitors that specifically prevent the interaction of TR with the steroid receptor coregulator 2 (SRC2), a fluorescence polarization assay was screened. This assay detects interaction of the ligand-binding domain of human TRb with a Texas Red labeled SRC2 peptide, corresponding to a 20 amino acid region of the nuclear receptor interaction domain (Arnold et al., 2006). Small molecule inhibitors that block the interaction of TR and SRC2 are detected by a decrease in fluorescence polarization. This assay is a confirmation assay for AID 1469. Arnold, L. A.; Estebanez-Perpina, E.; Togashi, M.; Shelat, A.; Ocasio, C. A.; McReynolds, A. C.; Nguyen, P.; Baxter, J. D.; Fletterick, R. J.; Webb, P.; Guy, R. K. A high-throughput screening method to identify small molecule inhibitors of thyroid hormone receptor coactivator binding. Sci STKE 2006, p 13.
# NCGC Assay Protocol Summary: For screening, 5 uL/well 0.6 uM TRb and 20 nM SRC2 Texas Red in protein buffer (20mM Tris hydrochloride, 100mM NaCl, 10% glycerol, 1mM EDTA, 0.01% NP-40, 1mM DTT, 1uM T3 and 5% DMSO) was dispensed into black solid 1536-well plates (Grenier) using a solenoid-based dispenser. Following transfer of 23 nL compound or DMSO vehicle by a pin tool, the plates were centrifuged 15 s at 1000 RPM and incubated 5 hr at ambient temperature. The plates were read by an Envision (Perkin Elmer) to detect fluorescence polarization of SRC2 Texas Red (555 nm excitation and 632 nm emission). Data were normalized to unbound (all components except TRb) and bound SRC2 Texas Red controls. In this assay, we provide % activity data for each concentration as well as potencies for the active compounds. Keywords: NIH Roadmap, MLPCN, MLI, MLSMR, qHTS, NCGC, qHTS, thyroid hormone receptor, steroid receptor coactivator, fluorescence polarization
SMILES,"activity, negative = inhibition",Potency
CC1=NN(Cc2ccccc2)C(=O)C1,-18.9% (inactive),–
Oc1ccc2ccccc2c1/C=N/c1nccs1,–,31.6 µM (active)
